LDHA inh = blocks human lactate dehydrogenase A | P00338 | purified LDHA, NADH/diaphorase-resazurin fluorescence; hits give low values | activity change, % (values are at about 110 or 230 µM) | 480,000 compounds, 0.15% hits | AID 1347041; in the data active means activity change below about -30%; inconclusive means mostly about -25% to -30%;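 further: plate controls were DMSO wells for no effect and wells without enzyme for full effect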
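LDH5 2 nM; NADH 0.06 mM, pyruvate 0.2 mM; 200 mM Tris pH 7.4, EDTA, Tween-20; 5 min RT. Detection: diaphorase 0.133 mg/mL + resazurin 37 µM, fluorescence ex540/em590 at 0 and 20 min; normalized to enzyme-free and DMSO wells.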
Gal4-VP16 FLuc = counter-screen for ROR gamma inhibitors: Gal4-VP16 reporter. Drosophila S2 Gal4-VP16 UAS-luciferase, luminescence, 20 h. Potency, µM (series often up to 53.6 µM), for the others: at the highest dose activity, negative = inhibition, most hits filed as inhibitors. 310,000 compounds, 3.5% hits. AID 2546;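 further: Gal4-VP16 expression switched on by copper sulfate through the metallothionein promoter; potency means the concentration at half of the fitted maximal effect; nearly all actives have a fitted effect of over 50% in size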
DT40 TDP1 CPT = DT40-hTDP1 cell growth loss with CPT. chicken DT40 Tdp1-/-;hTDP1 cells + 20 nM CPT, ATP luminescence, 48 h. Potency, µM (series often up to 46.2 µM), for inactives: top-dose activity change, negative = growth inhibition, usual class: inhibitors. 420,000 compounds, 12% hits. AID 686979; further: potency means the concentration at half of the fitted maximal effect; nearly all actives have a fitted effect of over 55% in size
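Chicken DT40 Tdp1-/- cells stably complemented with human TDP1 were seeded at 400 cells/well in medium containing 20 nM camptothecin, exposed to pin-transferred compounds, and grown at 37 °C for at least 48 hr. Viability was read as ATP luminescence.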
TDP1 cell noCPT = qHTS for Inhibitors of human tyrosyl-DNA phosphodiesterase 1 (TDP1): qHTS in cells in absence of CPT | DT40 Tdp1-/- hTDP1 cells, no CPT, ATP luminescence, 48 h | Potency, µM (top dose mostly 46.2 µM), inactives show top-dose activity change, negative = growth inhibition, actives largely listed as inhibitors | 420,000 compounds, 15% hits; further: potency means the concentration at half of the fitted maximal effect; nearly all actives have a fitted effect of over 55% in size
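Readout: luminescence from CellTiter-Glo after 30 min in the dark at RT. Cells: DT40 Tdp1-/- with stable hTDP1, 400/well. Exposure: compounds alone, ≥48 hr, 37 °C.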
RORg inh = inhibitors of mouse ROR gamma transcriptional activity; P51450; Drosophila S2 Gal4-RORgamma UAS-luciferase reporter, 20 h; Potency, µM (highest dose often 53.6 µM), for the others: top-dose activity change, negative = inhibition, actives largely listed as inhibitors; 310,000 compounds, 5.4% hits; AID 2551; further: potency means the concentration at half of the fitted maximal effect; nearly all actives have a fitted effect of over 60% in size
Target sequence (P51450 whole entry, looked up, the tested form may be a part): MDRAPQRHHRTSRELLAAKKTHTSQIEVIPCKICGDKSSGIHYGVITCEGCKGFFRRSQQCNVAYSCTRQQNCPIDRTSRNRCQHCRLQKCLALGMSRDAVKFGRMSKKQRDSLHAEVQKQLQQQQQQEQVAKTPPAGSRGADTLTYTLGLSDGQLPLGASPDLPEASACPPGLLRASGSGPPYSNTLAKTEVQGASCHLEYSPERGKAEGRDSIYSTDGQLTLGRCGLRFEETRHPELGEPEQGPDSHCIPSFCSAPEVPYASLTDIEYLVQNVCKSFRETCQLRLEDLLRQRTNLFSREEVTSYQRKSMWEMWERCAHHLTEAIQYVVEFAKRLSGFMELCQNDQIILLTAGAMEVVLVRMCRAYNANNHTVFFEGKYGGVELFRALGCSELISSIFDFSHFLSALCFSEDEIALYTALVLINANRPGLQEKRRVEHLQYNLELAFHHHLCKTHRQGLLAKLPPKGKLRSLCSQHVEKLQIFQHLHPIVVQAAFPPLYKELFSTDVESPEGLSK
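Luminescence from a UAS-regulated Photinus luciferase reporter in stably transfected Drosophila Schneider cells is measured; decreased signal marks ROR gamma inhibition. Fusion expression is induced by 700 uM copper sulfate for 20 hr.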
IL1B secr inh = inhibitors of inflammasome signaling (IL-1 beta secretion) | THP-1 LPS/ATP IL-1B secretion, AlphaLISA, 16 h; hits give low values | activity change, % at 57.5 µM | 360,000 compounds, 4.7% hits | AID 743279; in the data active means activity change below about -50%; inconclusive means mostly about -30% to -49%
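Secreted IL-1B measured by AlphaLISA bead assay after 16 h compound exposure of THP-1 cells; compounds (final up to 57.5 uM) added 1 h before LPS (250 ng/mL) and ATP (1.25 mM) stimulation; lower signal means less secretion.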
The depositor's hits bear a star; ? = inconclusive; / = no result shown; ! = a repeat was not active; [ ] = another dose, or the depositor's remark. Rows were chosen to be rich in hits. Some 18% of all compounds tested hit in one or more screens of this group. Unless noted, the call rests on the fitted dose curve; in most records, active means well fitted curve in the direction sought with a large enough effect; inconclusive means small, poorly fitted or top-dose-only effect, or another doubt; inactive means no such curve, though single readings can be large; an effect the other way counts as inactive or inconclusive. Unless noted, on the % scale 0 is the no-effect control and ±100 the full control effect.

SMILES	LDHA inh	Gal4-VP16 FLuc	DT40 TDP1 CPT	TDP1 cell noCPT	RORg inh	IL1B secr inh
O=C(COc1ccc(S(=O)(=O)N2CCOCC2)cc1)N1CCc2ccccc2C1	-12.8	-18.2%	?	?	26.3%	-8.3
BrC(/C=C\c1ccccc1)=N/Nc1nc(N2CCOCC2)nc(N2CCOCC2)n1	-3.8	-10.0%	7.31µM*	10.3µM*	-28.6%	-6.2
O=C(Nc1ccccc1Sc1ccccc1)C1CCCC1	4.1	/	/	/	/	/
CC(=O)N1CCCc2cc(S(=O)(=O)N(CC(C)C)CC(C)C)ccc21	-0.3	1.3%	25.9µM*	?	-23.7%	-0.3
COc1ccc(NC(=O)CSc2nc3[nH]ncc3c(=O)[nH]2)cc1OC	-2.7	/	-7.6%	-3.0%	/	18.7
O=C(Nc1cccc(S(=O)(=O)N2CCCCC2)c1)c1ccc(Cl)nc1	-3.5	/	20.6µM*	14.6µM*	/	21.7
CCN(CC)C(=O)C1=C(C)N(Cc2ccc(C(C)(C)C)cc2)C(=O)C(CC(=O)NCc2cccs2)C1 (stereo not drawn)	-0.3	/	23.1µM*	23.1µM*	/	?
CC(C)C(NC(=O)c1cccc(CS(C)(=O)=O)c1)c1ccc(F)cc1 (stereo not drawn)	-9.7	/	/	/	/	/
COCCNc1nc(-c2ccccc2CN(C)C)nc2ccccc12	/	-7.6%	?	11.6µM*	-32.0%	/
COc1ccc(/C(=N/Nc2ncnc3ccccc23)C(=O)O)cc1	11.2	0.501µM*	20.6µM*	?	0.282µM*	45.4
CC(=O)NC(c1ccccc1)c1nc(-c2ccc3ccccc3c2)cs1 (stereo not drawn)	-0.8	/	16.4µM*	?	/	-21.3
CCOC(=O)c1sc(NC(=O)COc2c(C)cc(C)cc2C)nc1C	6.4	/	/	/	/	/
Cc1ccc2nc3c(cc(C(N)=S)c(=N)n3CCCOC(C)C)c(=O)n2c1	-0.6	-17.9%	16.4µM*	16.4µM*	3.1%	-8.8
Cn1cccc1/C=N\NC(=O)Cc1ccc(Br)c2ccccc12	-7.6	11.2µM*	14.6µM*	10.3µM*	?	14.7
O=c1[nH]c(N/N=C/c2ccccc2Br)nnc1-c1ccccc1	-4.9	?	14.6µM*	23.1µM*	?	-8.0
c1coc(CNc2nc3nonc3nc2NCc2ccco2)c1	-0.4	12.6µM*	?	?	0.0%	24.4
Cc1ccc(S(=O)(=O)N(C)C)cc1NC(=S)NC1CCCC(C)C1C (stereo not drawn)	0.0	5.01µM*	20.6µM*	?	3.98µM*	-4.1
CC(C)n1c(Br)nc2c1c(=O)[nH]c(=O)n2C	7.3	/	/	/	/	/
COc1ccc(NC(=S)Nc2ccc(Oc3ccccc3)cc2)cc1	-11.8	-5.8%	23.1µM*	?	10.6%	-23.0
Cc1nn(-c2ccc3nncn3n2)c2c1C(c1c(F)cccc1F)CC(=O)N2 (stereo not drawn)	0.4	/	/	/	/	/
O=c1c2cnc3nc(C(F)(F)F)nn3c2ccn1-c1cc(Cl)ccc1Cl	0.9	/	/	/	/	/
C[C@H](NC(=O)OCc1ccccc1)C(=O)NNC(=O)[C@H](Cc1ccccc1)NC(=O)OC(C)(C)C	-12.8	-15.4%	-21.1%	-20.4%	1.9%	7.0
Cc1cc(C)cc(-n2ncc3c2NC(=O)CC32C(=O)Nc3ccc(C(C)C)cc32)c1 (stereo not drawn)	3.4	/	/	/	/	/
CCc1cccc2c(C(=O)CN3CCN(C(C)C(=O)NC4CC4)CC3)c[nH]c12 (stereo not drawn)	-12.1	/	/	/	/	/
CCn1c(SCCC(=O)O)nc2c(=O)n(C)c(=O)n(C)c21	0.0	/	/	/	/	/
SMILES	LDHA inh	Gal4-VP16 FLuc	DT40 TDP1 CPT	TDP1 cell noCPT	RORg inh	IL1B secr inh
CC1CCN(c2nc(-c3ccc(Br)cc3)nc3ccccc23)CC1	-0.9	/	?	?	/	/
CC(C)NC[C@H](O)c1cc(O)cc(O)c1	/	-4.1%[17 µM]	/	/	-11.5%[16.9 µM]	/
C[n+]1ccccc1N1CCN(c2ccccc2Cl)CC1	-10.8	6.9%	23.1µM*	?	-8.3%	-3.0
CCN1CCN(c2ncc(C(=O)Nc3cc(Cl)c(OC)cc3OC)c3ccccc23)CC1	4.2	0.7%	?	20.6µM*	3.0%	-11.7
CCOC(=O)c1c(CSC(=N)N)n(-c2ccc(Br)cc2)c2cc(Br)c(OC(C)=O)cc12	-8.3	?	?	23.1µM*	?	-109.0*
CCOc1ccccc1NC(=O)N1CCc2c(sc(C)c2CC)C1c1ccccc1 (stereo not drawn)	-13.1	/	?	14.6µM*	/	/
COc1ccc(OC)c2sc(NC(=O)c3cccc(N4C(=O)CCC4=O)c3)nc12	-0.5	-4.8%	-7.0%	-9.6%	-26.6%	-18.3
COCc1nnc(NC(=O)c2cccc(NC(=O)c3ccccc3)c2)s1	0.9	-10.9%	?	20.6µM*	5.7%	33.3
CC(=O)c1ccc(S(=O)(=O)N2CCCC2c2cccn2C)cc1 (stereo not drawn)	4.7	/	/	/	/	/
COc1ccccc1C(=O)NCCC(=O)N1CCN(c2cccc(C(F)(F)F)c2)CC1	3.4	/	16.4µM*	?	/	1.2

Screening results as filed in PubChem.
